Assay results from the supplement of paper PMC10849652.
About 8,800 targets were measured; listed, in parts, are those with a hit and a random draw of the rest. About 0.5% of all pairs of compound and target were hits.

Assays:
Assay in all cases: log2 fold change, soluble protein after heating vs DMSO (PISA); higher = thermal stabilisation; K562 lysate, 10 uM; active = over 0.2 and 3.5 SD of the protein, either way, in both replicates (recomputed)
[1] = compound: Cc1cn(-c2cc(NC(=O)c3ccc(C)c(Nc4nccc(-c5cccnc5)n4)c3)cc(C(F)(F)F)c2)cn1 [nilotinib]
In short: (§1)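 K562 pellets were dounce-homogenised in PBS pH 7.4 with 1 mM MgCl2, and the crude extract at 1 mg/mL protein was treated with 10 μM compound for 30 min. Aliquots were heated for 3 min across 48°C-58°C, pooled, and brought to 0.5% NP-40 at 4°C; soluble protein was the supernatant after 21,000xg for 90 min. Soluble protein was quantified by TMTpro 16plex LC-MS/MS with channel sums equalised, and reported as log2 fold change in thermal stability against DMSO controls, with values from duplicates.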

[2] = compound: Cc1nc(Nc2n[nH]c3c2CN(C(=O)N[C@H](CN(C)C)c2ccccc2)C3(C)C)c2sccc2n1
In short: as §1

[3] = compound: Cc1nc(Nc2ncc(C(=O)Nc3c(C)cccc3Cl)s2)cc(N2CCN(CCO)CC2)n1 [dasatinib]
In short: as §1

[4] = compound: Cc1ncc(-c2ccnc(Nc3ccc(S(C)(=O)=O)cc3)n2)n1C(C)C
In short: as §1

[5] = compound: Cn1cc(-c2ccc3c(c2)CCN3C(=O)Cc2cccc(C(F)(F)F)c2)c2c(N)ncnc21
In short: as §1

[6] = compound: Cn1cc(CNCC2CCN(c3ncc(C(=O)NO)cn3)CC2)c2ccccc21 [quisinostat]
In short: as §1

[7] = compound: Cn1cncc1[C@@](N)(c1ccc(Cl)cc1)c1ccc2c(c1)c(-c1cccc(Cl)c1)cc(=O)n2C [tipifarnib]
In short: as §1

[8] = compound: NC(=O)Nc1cc(-c2cccc(F)c2)sc1C(=O)N[C@H]1CCCNC1
In short: as §1

[9] = compound: NC(=O)c1cnc(N[C@@H]2CCCC[C@@H]2N)nc1Nc1cccc(-n2nccn2)c1
In short: as §1

[10] = compound: NC1(c2ccc(-c3nc4ccn5c(=O)[nH]nc5c4cc3-c3ccccc3)cc2)CCC1
In short: as §1

[11] = compound: NCC(=O)Nc1ccc(-n2nc(C(F)(F)F)cc2-c2ccc3c(ccc4ccccc43)c2)cc1
In short: as §1

[12] = compound: O=C(CCCCCCC(=O)Nc1ccccc1)NO [vorinostat]
In short: as §1

[13] = compound: O=C(O)c1ccc2c(c1)nc(Nc1cccc(Cl)c1)c1ccncc12 [silmitasertib]
In short: as §1

[14] = compound: O=C1NC(=O)C(c2cnc3ccccn23)=C1c1cn2c3c(cc(F)cc13)CN(C(=O)N1CCCCC1)CC2
In short: as §1

[15] = compound: c1cn2cc(-c3ccc4cn[nH]c4c3)nc(Nc3ccc(N4CCOCC4)cc3)c2n1 [entospletinib]
In short: as §1

Measured: log2 fold change

MAD2L2 (UniProt Q9UI95)
Chain of UniProt Q9UI95 (Q9UI95 whole entry, looked up): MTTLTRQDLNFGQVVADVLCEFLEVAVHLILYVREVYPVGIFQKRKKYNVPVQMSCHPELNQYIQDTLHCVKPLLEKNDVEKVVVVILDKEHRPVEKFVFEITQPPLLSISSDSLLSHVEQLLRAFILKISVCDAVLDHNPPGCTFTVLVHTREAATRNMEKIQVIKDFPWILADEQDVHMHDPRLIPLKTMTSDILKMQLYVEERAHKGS
active: [12] -0.348
inactive: [1] 0.031 | [2] -0.029 | [3] -0.064 | [4] 0.006 | [5] -0.035 | [6] -0.231 | [7] -0.015 | [8] 0.064 | [9] 0.117 | [10] -0.065 | [11] 0.075 | [13] -0.006 | [14] -0.02 | [15] 0.017

MRPL15 (UniProt Q9P015)
inactive: [1] 0.011 | [2] -0.034 | [3] 0.004 | [4] -0.028 | [5] -0.008 | [6] -0.022 | [7] 0.012 | [8] 0.005 | [9] 0.012 | [10] -0.181 | [11] 0.068 | [12] 0.137 | [13] -0.071 | [14] -0.02 | [15] -0.061

MBD2 (UniProt Q9UBB5)
active: [12] -0.244
inactive: [1] 0.012 | [2] 0.007 | [3] -0.039 | [4] 0 | [5] 0.069 | [6] -0.014 | [7] -0.011 | [8] -0.009 | [9] -0.003 | [10] 0.024 | [11] 0.018 | [13] 0.017 | [14] -0.022 | [15] 0.022

MRPL12 (UniProt P52815)
inactive: [1] 0.032 | [2] -0.01 | [3] 0.034 | [4] 0.099 | [5] -0.013 | [6] 0.084 | [7] 0.031 | [8] -0.023 | [9] -0.022 | [10] -0.006 | [11] -0.07 | [12] 0.116 | [13] -0.023 | [14] 0 | [15] -0.152

MAPK6 (UniProt Q16659)
inactive: [1] -0.065 | [2] 0.085 | [3] 0.032 | [4] 0.05 | [5] 0.039 | [6] -0.003 | [7] -0.081 | [8] 0.055 | [9] 0.017 | [10] -0.028 | [11] -0.04 | [12] -0.033 | [13] 0.033 | [14] 0.035 | [15] 0.024

LZTR1 (UniProt Q8N653)
inactive: [1] 0.016 | [2] 0.014 | [3] -0.063 | [4] -0.068 | [5] 0.008 | [6] -0.029 | [7] -0.036 | [8] 0.099 | [9] -0.033 | [10] -0.019 | [11] -0.022 | [13] 0.005 | [14] 0.013 | [15] 0.055
active: [12] -0.472

MACROD1 (UniProt Q9BQ69)
Chain of UniProt Q9BQ69 (Q9BQ69 whole entry, looked up): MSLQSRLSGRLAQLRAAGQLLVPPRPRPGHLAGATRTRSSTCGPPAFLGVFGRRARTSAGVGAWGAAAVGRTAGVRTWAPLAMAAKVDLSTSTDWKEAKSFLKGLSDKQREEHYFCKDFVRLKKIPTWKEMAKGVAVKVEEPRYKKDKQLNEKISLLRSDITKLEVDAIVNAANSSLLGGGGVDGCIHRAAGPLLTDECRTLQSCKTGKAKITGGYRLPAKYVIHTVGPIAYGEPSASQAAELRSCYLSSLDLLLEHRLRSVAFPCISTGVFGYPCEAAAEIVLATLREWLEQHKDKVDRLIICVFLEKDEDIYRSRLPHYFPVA
inactive: [1] 0.036 | [2] -0.099 | [3] -0.066 | [4] 0.021 | [5] 0.055 | [6] -0.083 | [7] 0.005 | [8] 0.022 | [9] -0.006 | [10] -0.024 | [11] 0.11 | [13] 0.04 | [14] 0.05 | [15] 0.047
active: [12] -0.363

LIG3 (UniProt P49916)
Chain of UniProt P49916 (P49916 whole entry, looked up): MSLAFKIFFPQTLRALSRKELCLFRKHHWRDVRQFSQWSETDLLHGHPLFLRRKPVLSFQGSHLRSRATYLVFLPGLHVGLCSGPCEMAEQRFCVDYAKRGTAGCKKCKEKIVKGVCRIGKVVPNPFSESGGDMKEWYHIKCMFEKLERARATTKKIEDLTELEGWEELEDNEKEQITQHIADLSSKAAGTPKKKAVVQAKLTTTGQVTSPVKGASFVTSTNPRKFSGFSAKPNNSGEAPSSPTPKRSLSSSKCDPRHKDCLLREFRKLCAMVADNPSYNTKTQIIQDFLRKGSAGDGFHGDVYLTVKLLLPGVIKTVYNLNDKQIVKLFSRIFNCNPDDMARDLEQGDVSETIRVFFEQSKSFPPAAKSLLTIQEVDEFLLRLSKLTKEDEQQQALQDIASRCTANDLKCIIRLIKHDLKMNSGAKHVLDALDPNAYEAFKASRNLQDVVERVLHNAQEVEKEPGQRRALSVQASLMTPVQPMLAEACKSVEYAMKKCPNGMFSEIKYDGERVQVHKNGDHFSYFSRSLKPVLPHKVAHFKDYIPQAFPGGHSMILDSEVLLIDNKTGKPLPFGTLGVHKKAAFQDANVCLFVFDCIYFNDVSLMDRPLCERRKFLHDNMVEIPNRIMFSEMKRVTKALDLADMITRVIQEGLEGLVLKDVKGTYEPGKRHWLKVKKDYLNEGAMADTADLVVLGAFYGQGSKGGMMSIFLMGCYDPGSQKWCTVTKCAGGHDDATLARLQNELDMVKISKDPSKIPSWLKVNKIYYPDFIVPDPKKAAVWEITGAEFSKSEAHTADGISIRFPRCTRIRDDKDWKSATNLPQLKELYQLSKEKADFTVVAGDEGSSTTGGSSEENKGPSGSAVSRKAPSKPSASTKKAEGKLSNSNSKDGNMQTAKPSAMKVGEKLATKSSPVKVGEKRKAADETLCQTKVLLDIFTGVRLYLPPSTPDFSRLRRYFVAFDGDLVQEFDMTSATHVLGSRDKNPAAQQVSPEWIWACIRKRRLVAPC
inactive: [1] 0.012 | [2] 0.002 | [3] -0.011 | [4] -0.019 | [5] 0.046 | [6] -0.024 | [7] -0.004 | [8] 0.059 | [9] 0.008 | [10] 0.011 | [11] -0.061 | [13] 0.018 | [14] -0.012 | [15] -0.004
active: [12] -0.411

KRAS (UniProt P01116)
Chain of UniProt P01116 (P01116 whole entry, looked up): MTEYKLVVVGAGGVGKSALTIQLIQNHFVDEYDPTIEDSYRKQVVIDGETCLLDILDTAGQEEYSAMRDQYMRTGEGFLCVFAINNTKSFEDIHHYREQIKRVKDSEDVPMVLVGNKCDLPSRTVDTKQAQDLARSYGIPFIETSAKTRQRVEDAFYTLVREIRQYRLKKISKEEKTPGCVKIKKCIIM
inactive: [1] 0.034 | [2] -0.014 | [3] 0.049 | [4] 0.018 | [5] -0.015 | [6] 0.042 | [7] 0.129 | [8] -0.001 | [9] 0.005 | [10] -0.032 | [11] 0.033 | [12] 0.129 | [13] 0.022 | [14] -0.072 | [15] -0.021

MARK2 (UniProt E9PC69)
active: [13] 0.486
inactive: [1] 0.019 | [2] 0.034 | [3] -0.03 | [4] 0.012 | [5] -0.047 | [6] 0.031 | [7] -0.019 | [8] -0.065 | [9] 0.002 | [10] -0.183 | [11] 0.026 | [12] -0.167 | [14] 0.006 | [15] 0.153

KRIT1 (UniProt O00522)
inactive: [1] -0.011 | [2] -0.04 | [3] 0.027 | [4] 0.041 | [5] -0.048 | [6] -0.147 | [7] -0.135 | [8] 0.09 | [9] 0.021 | [10] -0.005 | [11] -0.125 | [12] -0.046 | [13] -0.013 | [14] -0.02 | [15] 0.012

MAP2K5 (UniProt Q13163)
inactive: [1] 0.019 | [2] -0.086 | [3] -0.229 | [4] -0.143 | [5] 0.079 | [6] -0.152 | [7] -0.015 | [9] 0.035 | [10] -0.048 | [11] -0.111 | [12] -0.293 | [13] -0.123 | [14] 0.023 | [15] 0.065
active: [8] 0.925

MAPK14 (UniProt Q16539)
inactive: [1] 0.563 | [2] 0.038 | [4] 0.069 | [5] -0.029 | [6] -0.025 | [7] -0.137 | [8] -0.012 | [9] -0.005 | [10] -0.042 | [11] -0.007 | [12] -0.294 | [13] 0.279 | [14] 0.015 | [15] -0.005
active: [3] 0.984

MAP2K2 (UniProt P36507)
inactive: [1] -0.03 | [2] 0.205 | [4] 0.065 | [5] -0.031 | [6] 0 | [7] -0.006 | [9] 0.033 | [10] -0.002 | [11] -0.031 | [12] -0.088 | [13] 0.099 | [14] 0.032 | [15] 0.04
active: [3] 0.445 | [8] 0.495

KNL1 (UniProt Q8NG31)
Chain of UniProt Q8NG31 (Q8NG31 whole entry, looked up): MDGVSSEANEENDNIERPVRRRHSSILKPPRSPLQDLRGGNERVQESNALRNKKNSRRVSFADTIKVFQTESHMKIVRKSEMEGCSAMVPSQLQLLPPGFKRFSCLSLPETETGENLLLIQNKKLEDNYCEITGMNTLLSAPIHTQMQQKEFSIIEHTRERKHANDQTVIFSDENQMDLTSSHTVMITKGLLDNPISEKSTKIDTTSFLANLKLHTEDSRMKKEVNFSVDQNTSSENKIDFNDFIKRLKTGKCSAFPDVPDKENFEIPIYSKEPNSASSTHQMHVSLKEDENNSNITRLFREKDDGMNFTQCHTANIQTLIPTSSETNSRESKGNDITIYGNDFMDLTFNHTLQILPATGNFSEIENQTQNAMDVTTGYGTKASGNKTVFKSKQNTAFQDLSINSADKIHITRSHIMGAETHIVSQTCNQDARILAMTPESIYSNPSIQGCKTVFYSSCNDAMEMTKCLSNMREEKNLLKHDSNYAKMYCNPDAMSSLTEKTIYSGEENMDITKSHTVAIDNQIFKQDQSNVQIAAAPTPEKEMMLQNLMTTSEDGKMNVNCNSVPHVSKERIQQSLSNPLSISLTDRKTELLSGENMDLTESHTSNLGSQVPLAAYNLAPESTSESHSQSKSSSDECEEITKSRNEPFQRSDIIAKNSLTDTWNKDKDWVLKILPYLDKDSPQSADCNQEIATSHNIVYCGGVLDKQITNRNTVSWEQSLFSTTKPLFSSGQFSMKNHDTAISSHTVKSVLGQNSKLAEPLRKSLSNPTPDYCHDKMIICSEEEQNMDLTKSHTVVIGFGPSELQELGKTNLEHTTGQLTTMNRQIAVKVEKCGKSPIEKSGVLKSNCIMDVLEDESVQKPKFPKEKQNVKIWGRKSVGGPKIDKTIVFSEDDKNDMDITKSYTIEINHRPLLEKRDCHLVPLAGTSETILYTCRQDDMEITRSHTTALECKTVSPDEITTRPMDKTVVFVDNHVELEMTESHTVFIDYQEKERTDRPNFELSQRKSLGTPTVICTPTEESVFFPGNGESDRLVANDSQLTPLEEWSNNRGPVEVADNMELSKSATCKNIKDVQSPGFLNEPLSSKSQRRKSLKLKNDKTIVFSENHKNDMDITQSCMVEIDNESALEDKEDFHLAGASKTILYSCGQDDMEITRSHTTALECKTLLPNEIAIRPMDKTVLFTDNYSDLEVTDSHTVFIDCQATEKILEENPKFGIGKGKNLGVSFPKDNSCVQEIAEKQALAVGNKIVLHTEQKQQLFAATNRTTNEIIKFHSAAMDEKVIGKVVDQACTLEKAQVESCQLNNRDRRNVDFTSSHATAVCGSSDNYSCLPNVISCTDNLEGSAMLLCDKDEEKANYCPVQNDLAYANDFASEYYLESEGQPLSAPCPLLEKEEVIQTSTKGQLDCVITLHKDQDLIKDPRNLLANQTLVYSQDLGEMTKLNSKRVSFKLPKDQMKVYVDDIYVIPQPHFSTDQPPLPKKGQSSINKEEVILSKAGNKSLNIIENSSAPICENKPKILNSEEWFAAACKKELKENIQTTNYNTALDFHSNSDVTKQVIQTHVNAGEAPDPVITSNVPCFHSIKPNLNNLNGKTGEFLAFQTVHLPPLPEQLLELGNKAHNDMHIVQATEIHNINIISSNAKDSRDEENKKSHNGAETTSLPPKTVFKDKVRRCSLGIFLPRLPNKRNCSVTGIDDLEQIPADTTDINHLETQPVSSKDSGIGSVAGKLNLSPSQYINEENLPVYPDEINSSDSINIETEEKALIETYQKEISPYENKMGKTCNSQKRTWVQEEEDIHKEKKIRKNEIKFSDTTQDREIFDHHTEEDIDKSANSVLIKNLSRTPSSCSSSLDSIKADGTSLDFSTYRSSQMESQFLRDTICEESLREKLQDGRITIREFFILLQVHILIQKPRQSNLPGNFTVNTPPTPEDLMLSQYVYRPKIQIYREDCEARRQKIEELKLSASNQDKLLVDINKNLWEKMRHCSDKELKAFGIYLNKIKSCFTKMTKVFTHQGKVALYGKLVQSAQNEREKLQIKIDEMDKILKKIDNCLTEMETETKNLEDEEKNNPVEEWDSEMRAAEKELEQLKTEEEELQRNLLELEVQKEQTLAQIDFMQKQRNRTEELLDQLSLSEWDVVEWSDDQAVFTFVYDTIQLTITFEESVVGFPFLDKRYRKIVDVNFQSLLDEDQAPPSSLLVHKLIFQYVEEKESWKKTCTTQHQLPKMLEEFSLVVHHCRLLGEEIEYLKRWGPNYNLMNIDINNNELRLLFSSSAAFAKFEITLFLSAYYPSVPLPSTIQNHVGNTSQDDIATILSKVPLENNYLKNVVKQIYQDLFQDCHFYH
active: [12] -0.254
inactive: [1] 0.011 | [2] -0.004 | [3] -0.014 | [4] 0.02 | [5] 0.012 | [6] -0.048 | [7] -0.06 | [8] 0.023 | [9] 0.024 | [10] -0.001 | [11] 0.022 | [13] -0.003 | [14] -0.009 | [15] -0.011

MAPK3 (UniProt P27361)
inactive: [1] 0.009 | [3] -0.026 | [4] 0.141 | [5] -0.019 | [6] 0.016 | [7] -0.013 | [8] 0.022 | [9] 0.094 | [10] -0.003 | [11] -0.016 | [12] -0.005 | [13] 0.02 | [14] 0.038 | [15] -0.013
active: [2] 0.272

MPI (UniProt P34949)
inactive: [1] 0.002 | [2] -0.02 | [3] -0.035 | [4] 0.019 | [5] -0.022 | [6] -0.025 | [7] 0.009 | [8] 0.029 | [9] 0.016 | [10] -0.026 | [11] 0.013 | [12] 0.049 | [13] -0.047 | [14] -0.007 | [15] -0.017

MAPK8 isoform 3 (UniProt P45983)
Chain of UniProt P45983 (P45983 whole entry, looked up): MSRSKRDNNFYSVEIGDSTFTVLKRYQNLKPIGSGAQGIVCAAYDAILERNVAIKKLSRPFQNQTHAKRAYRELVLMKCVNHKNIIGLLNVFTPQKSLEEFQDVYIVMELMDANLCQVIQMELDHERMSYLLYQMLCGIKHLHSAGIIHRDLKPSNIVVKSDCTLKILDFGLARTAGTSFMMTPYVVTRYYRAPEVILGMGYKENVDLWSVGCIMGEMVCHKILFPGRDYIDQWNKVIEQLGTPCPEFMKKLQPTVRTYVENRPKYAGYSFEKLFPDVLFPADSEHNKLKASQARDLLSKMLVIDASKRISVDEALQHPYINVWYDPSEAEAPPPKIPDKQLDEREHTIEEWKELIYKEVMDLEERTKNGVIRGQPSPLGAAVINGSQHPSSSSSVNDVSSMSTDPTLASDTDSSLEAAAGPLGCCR
inactive: [1] 0.051 | [2] -0.007 | [3] 0.054 | [5] 0.07 | [6] -0.139 | [7] 0.006 | [8] 0.093 | [9] 0.115 | [10] -0.062 | [11] 0.064 | [13] 0.007 | [14] 0.038 | [15] -0.039
active: [4] 0.326 | [12] -0.395

MBLAC2 (UniProt Q68D91)
inactive: [1] 0.028 | [2] -0.076 | [3] -0.003 | [4] -0.126 | [5] 0.059 | [6] 0.026 | [7] 0.08 | [8] 0 | [9] -0.005 | [10] 0.005 | [11] -0.1 | [12] 0.084 | [13] -0.015 | [14] -0.074 | [15] -0.011

MAP2K7 isoform 4 (UniProt O14733)
Chain of UniProt O14733 (O14733 whole entry, looked up): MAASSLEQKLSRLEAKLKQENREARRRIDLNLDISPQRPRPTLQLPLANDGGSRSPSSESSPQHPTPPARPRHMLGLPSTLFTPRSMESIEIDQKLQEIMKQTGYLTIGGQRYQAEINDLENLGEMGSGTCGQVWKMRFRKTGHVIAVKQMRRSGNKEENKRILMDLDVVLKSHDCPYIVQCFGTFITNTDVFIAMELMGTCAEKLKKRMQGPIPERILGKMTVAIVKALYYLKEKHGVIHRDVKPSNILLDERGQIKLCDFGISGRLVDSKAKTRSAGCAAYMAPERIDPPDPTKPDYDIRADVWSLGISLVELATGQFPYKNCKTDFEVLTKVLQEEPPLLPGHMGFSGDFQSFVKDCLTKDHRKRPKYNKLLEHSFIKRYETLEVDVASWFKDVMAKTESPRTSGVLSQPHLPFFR
inactive: [1] 0.017 | [2] -0.101 | [3] -0.093 | [4] 0 | [5] 0.22 | [6] 0.001 | [7] -0.024 | [8] 0.033 | [9] 0.001 | [10] 0.002 | [11] 0.009 | [13] 0.167 | [14] -0.051 | [15] -0.047
active: [12] -1.09

KPNA2 (UniProt P52292)
inactive: [1] -0.051 | [2] -0.002 | [3] -0.041 | [4] 0.018 | [5] 0.039 | [6] -0.01 | [7] -0.023 | [8] 0.026 | [9] 0.039 | [10] -0.05 | [11] -0.014 | [13] 0.018 | [14] 0.009 | [15] 0.019
active: [12] -0.376
